Experimental data: the supplement of paper PMC6607015
Structures can show the parent of a compound that is named as a salt.

Columns and labels:
Settings in all cases: compound concentration in added solution (µM; 5 µl added to 20 µl cells): 10; 18 h
[1] = tested on: A431; experiment: LBPA endosome anti-LBPA integrated intensity (sum per cell), Z-score; higher = more LBPA staining
In short: (§1)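 Duplicate 384-well imaging plates were prepared with 5 µl of 10 µM compound solution per well, and 3,500 HeLa MZ or A431 cells in 20 µl were added on top. Following 18 h of incubation and fixation in 4% PFA, cells received 6C4 anti-LBPA antibody, filipin, propidium iodide and CellTracker green. Four images per well at 20× were segmented in MetaXpress to yield per-cell integrated LBPA or filipin intensity, whole-cell or within LBPA endosomes. These intensities are reported as Z-scores normalised in AcuityXpress.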

[2] = tested on: HeLa MZ; experiment: as above
In short: as §1

[3] = tested on: A431; experiment: whole-cell filipin (free cholesterol) integrated intensity, Z-score; higher = more cholesterol staining
In short: as §1

[4] = tested on: HeLa MZ; experiment: as above
In short: as §1

[5] = tested on: A431; experiment: filipin (cholesterol) integrated intensity within LBPA endosomes, Z-score; higher = more cholesterol in LBPA endosomes
In short: as §1

[6] = tested on: HeLa MZ; experiment: as above
In short: as §1

SMILES	LBPA endosome anti-LBPA integrated intensity (z-score) [1]	LBPA endosome anti-LBPA integrated intensity (z-score) [2]	whole-cell filipin (z-score) [3]	whole-cell filipin (z-score) [4]	filipin (z-score) [5]	filipin (z-score) [6]
CCNC1(c2cccs2)CCCCC1=O (stereo not drawn) [Tiletamine hydrochloride]	-0.499	-0.0498	-0.0108	-0.435	-0.475	-0.463
CC(O)(CS(=O)(=O)c1ccc(F)cc1)C(=O)Nc1ccc(C#N)c(C(F)(F)F)c1 (stereo not drawn) [Bicalutamide]	-0.376	-0.104	-0.0253	0.26	-0.405	-0.188
C=C(C)[C@@H]1[C@H]2OC(=O)[C@@H]1[C@]1(O)C[C@H]3O[C@]34C(=O)O[C@H]2[C@]14C [Picrotoxinin]	-0.582	-0.88	-0.718	-0.469	-0.448	-0.32
CC(=O)OCC1=C(C(=O)O)N2C(=O)[C@@H](N)[C@H]2SC1 [Cephalosporanic acid, 7-amino]	-0.605	-1.08	-0.806	-0.877	-0.581	-0.604
CCC1=C[C@H]2CN3CCc4c([nH]c5ccccc45)[C@](C(=O)OC)(C2)[C@H]13 [Catharanthine]	0.776	1.57	1.16	0.581	0.958	0.861
CNCC(O)c1ccc(O)cc1 (racemic) [(+,-)-Synephrine]	-0.271	-0.444	0.673	-0.00115	-0.481	-0.576
CN(C)C(=O)Oc1cccc([N+](C)(C)C)c1 [Neostigmine bromide]	-0.478	-0.496	-0.63	-0.608	-0.499	-0.715
NCCC(O)C(=O)NC1CC(N)C(OC2OC(CN)C(O)[C@H](O)[C@@H]2N)[C@H](OC2O[C@H](CO)[C@@H](O)[C@@H]2O)[C@@H]1O (stereo partly drawn) [Butirosin disulfate salt]	-0.571	-0.99	-0.257	0.609	-0.399	-0.239
CO[C@]12C[C@@H](COC(=O)c3cncc(Br)c3)CN(C)[C@@H]1Cc1cn(C)c3cccc2c13 [Nicergoline]	3.54	1.32	3.37	-0.0724	3.09	0.446
COc1ccc(C(CN(C)C)C2(O)CCCCC2)cc1 (stereo not drawn) [Venlafaxine]	-0.375	0.627	-0.148	-0.294	-0.383	-0.283
CCC(=O)O[C@H]1CC[C@H]2[C@@H]3CCC4=CC(=O)CC[C@]4(C)[C@H]3CC[C@]12C [Testosterone propionate]	-0.618	-0.712	-0.907	-0.813	-0.502	-0.546
NCC(CC(=O)O)c1ccc(Cl)cc1 (racemic) [Baclofen (R,S)]	-0.529	-1.07	-1.03	-0.783	-0.513	-0.613
CCNCC(O)c1cccc(O)c1 (stereo not drawn) [Etilefrine hydrochloride]	-0.181	-0.0522	0.485	-0.0907	-0.374	-0.466
NCCCNCCSP(=O)(O)O [Amifostine]	-0.621	-1	-0.901	-0.742	-0.572	-0.603
CC(N)C(O)c1ccccc1 (stereo not drawn) [Phenylpropanolamine hydrochloride]	-0.541	-1.1	-0.689	-0.0866	-0.502	-0.451
COc1ccc(C(=O)N2CCCC2=O)cc1 [Aniracetam]	-0.475	0.124	-0.904	-0.402	-0.562	-0.3
CC(C)[N+](C)(CCC(C(N)=O)(c1ccccc1)c1ccccc1)C(C)C [Isopropamide iodide]	-0.212	0.0469	0.00888	-0.577	-0.389	-0.451
CCCCCC[C@H]1C(=O)O[C@H](C)[C@H](NC(=O)c2cccc(NC=O)c2O)C(=O)O[C@@H](C)[C@@H]1OC(=O)CC(C)C [Antimycin A]	-0.868	-0.65	-0.217	-0.804	-0.854	-0.994
C[N+]1(C)CCCC(OC(=O)C(O)(c2ccccc2)c2ccccc2)C1 (stereo not drawn) [Mepenzolate bromide]	-0.582	-0.861	-0.409	-0.0861	-0.481	-0.374
Cc1cccc(C)c1NC1=NCCCS1 [Xylazine]	-0.493	0.606	-0.691	-0.725	-0.524	-0.0906
CN1C[C@H](CNC(=O)OCc2ccccc2)C[C@@H]2c3cccc4c3c(cn4C)C[C@H]21 [Metergoline]	3.11	1.47	1.11	1.28	4.03	4.18
C[N+]1([O-])[C@@H]2C[C@@H](OC(=O)[C@H](CO)c3ccccc3)C[C@H]1[C@@H]1O[C@@H]12 (stereo partly drawn) [Scopolamin-N-oxide hydrobromide]	-0.692	-1.8	-1.01	-0.711	-0.67	-0.618
CCCC(C)(COC(N)=O)COC(=O)NC(C)C (stereo not drawn) [Carisoprodol]	-0.659	-0.835	-0.863	-0.798	-0.607	-0.604
CCC(=O)O[C@@](Cc1ccccc1)(c1ccccc1)[C@@H](C)CN(C)C [Levopropoxyphene napsylate]	-0.308	-0.465	0.489	0.709	0.194	-0.129

SMILES	LBPA endosome anti-LBPA integrated intensity (z-score) [1]	LBPA endosome anti-LBPA integrated intensity (z-score) [2]	whole-cell filipin (z-score) [3]	whole-cell filipin (z-score) [4]	filipin (z-score) [5]	filipin (z-score) [6]
CC(C)c1c(CN(C)C(C)Cc2ccccc2)n(C)n(-c2ccccc2)c1=O (stereo not drawn) [Famprofazone]	-0.355	-0.241	-0.228	-0.336	-0.4	-0.445
O=C(O)CCCc1ccc(N(CCCl)CCCl)cc1 [Chlorambucil]	-0.184	1.86	1.33	2.72	-0.393	-0.471
CCC1(c2ccc(N)cc2)CCC(=O)NC1=O (stereo not drawn) [Glutethimide, para-amino]	-0.66	-1.41	-1.07	-1	-0.544	-0.691
CC(C)c1cccc(C(C)C)c1O [Propofol]	-0.483	-0.0677	-0.406	-0.391	-0.506	-0.548
C[N+](C)(C)CCCCCCCCCC[N+](C)(C)C [Decamethonium bromide]	-0.547	-1.08	0.0371	0.872	-0.372	-0.446
CC(NC(C)(C)C)C(=O)c1cccc(Cl)c1 (stereo not drawn) [Bupropion hydrochloride]	-0.577	-0.652	-0.448	-0.134	-0.453	-0.438
CN1C[C@H](C(=O)N[C@]2(C)O[C@@]3(O)[C@@H]4CCCN4C(=O)[C@H](Cc4ccccc4)N3C2=O)C[C@@H]2c3cccc4[nH]cc(c34)C[C@H]21 [Dihydroergotamine tartrate]	2.74	2.55	1.06	0.225	1.48	1.1
NCCc1c[nH]c2ccc(O)cc12 [Serotonin hydrochloride]	-0.716	-1.58	-1.04	-1.21	-0.627	-0.624
COc1cc2c(cc1OC)C(C)NCC2 (stereo not drawn)	-0.47	0.672	-0.808	-0.327	-0.528	-0.121
Cc1cc(C(C#N)c2ccc(Cl)cc2)c(Cl)cc1NC(=O)c1cc(I)cc(I)c1O (stereo not drawn) [Closantel]	-0.54	-1	-0.93	-0.632	-0.512	-0.663
C[C@]12C[C@H]3S[C@H]3C[C@@H]1CC[C@@H]1[C@@H]2CC[C@]2(C)[C@@H](O)CC[C@@H]12 [Epitiostanol]	-0.387	0.565	0.372	0.761	-0.364	-0.401
O=C(CCCN1CCC(n2c(=O)[nH]c3ccccc32)CC1)c1ccc(F)cc1 [Benperidol]	2.05	1.55	2.2	1.83	2.28	1.91
C[C@@H]1CC[C@H]2[C@@H](C)C(=O)O[C@@H]3O[C@@]4(C)CC[C@@H]1[C@]32OO4 [Artemisinin]	-0.479	0.63	-0.6	0.161	-0.503	-0.315
CCN(CC)C(C)C(=O)c1ccccc1 (stereo not drawn) [Amfepramone hydrochloride]	-0.552	0.252	-0.82	-0.758	-0.654	-0.615
CC(C)N(CCC(C(N)=O)(c1ccccc1)c1ccccn1)C(C)C (stereo not drawn) [Disopyramide]	-0.423	0.142	-0.822	-0.537	-0.461	-0.294
O[C@@H]1CCCC[C@H]1N1CCC(c2ccccc2)CC1 [L(-)-vesamicol hydrochloride]	-0.173	1.21	0.21	0.285	-0.268	-0.0101
CN1C(=O)CCS(=O)(=O)C1c1ccc(Cl)cc1 (stereo not drawn) [Chlormezanone]	-0.579	-0.715	-0.534	0.0972	-0.511	-0.314
CC(C)CC(N(C)C)C1(c2ccc(Cl)cc2)CCC1 (stereo not drawn) [Sibutramine HCl]	-0.608	0.271	-0.397	-0.373	-0.534	-0.424
CC(Cc1ccc(O)cc1)NCC(O)c1cc(O)cc(O)c1 (stereo not drawn) [Fenoterol hydrobromide]	-0.386	0.00712	-0.429	-0.631	-0.574	-0.584
COc1ccc(Cc2nccc3cc(OC)c(OC)cc23)cc1OC [Papaverine hydrochloride]	-0.662	0.0558	-0.685	-0.814	-0.607	-0.356
CC1OC(OC2/C=C/C=C/C=C/C=C/CC/C=C/C=C/[C@H](C)[C@@H](O)[C@@H](C)[C@H](C)OC(=O)CC(O)CC(O)CC(O)CCC(O)C(O)C[C@]3(O)CC(O)C(C(=O)O)C(C2)O3)C(O)C(N)C1O (stereo partly drawn) [Nystatine]	-0.00963	0.129	0.146	0.0497	-0.136	-0.223
O=C1CC[C@@]2(O)[C@H]3Cc4ccc(O)c5c4[C@@]2(CCN3CC2CC2)[C@H]1O5 [Naltrexone hydrochloride dihydrate]	-0.577	-0.427	-0.831	-1	-0.48	-0.466
CC(CCc1ccccc1)NC(C)C(O)c1ccc(O)cc1 (stereo not drawn) [Nylidrin]	0.233	1.33	0.218	-0.109	-0.121	0.184
c1ccc2c(c1)OCC(C1=NCCN1)O2 (stereo not drawn) [Idazoxan hydrochloride]	-0.313	0.376	-0.115	-0.982	-0.462	-0.278
